Test results from PubChem BioAssay AID1460 (National Center for Advancing Translational Sciences (NCATS), 2008).
Among all 270,000 compounds or so, about 5,800 (2.1%) were called active. Inconclusive results (about 16%) are left out. The sample holds actives, similar compounds and a random draw of the others, so the mix is not that of the screen. The call rests on the fitted dose curve; in most records, active means well fitted inhibition curve with a large enough effect; inconclusive means small, poorly fitted or top-dose-only effect; inactive means flat fitted curve, though single readings scatter.

Each compound was assayed against Microtubule-associated protein tau (Homo sapiens) (UniProt P10636) (assay: qHTS for Inhibitors of Tau Fibril Formation, Thioflavin T Binding). Conditions: recombinant tau K18 P301L (four-repeat tau fragment), heparin-induced fibrillization, ThT fluorescence; series mostly up to 57.4 µM; activity, negative = inhibition: at the top concentration.
Chain of Microtubule-associated protein tau (Homo sapiens) (P10636 561-689 P618L limits assumed): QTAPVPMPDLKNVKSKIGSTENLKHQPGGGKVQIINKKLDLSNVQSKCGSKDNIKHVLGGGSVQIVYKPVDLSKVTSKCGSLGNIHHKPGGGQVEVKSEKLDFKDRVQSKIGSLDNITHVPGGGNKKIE
Method in brief: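 Aggregation was driven by heparin (20 uM final) acting on recombinant tau […] bearing P301L in 100 mM sodium acetate pH 7; fibrils were detected with Thioflavin T.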
Further: nearly all actives have a fitted effect of over 55% in size.
On the % scale 0 is the no-effect control and ±100 the full control effect; potency means the concentration at half of the fitted maximal effect.

activity, negative = inhibition, inactive:
CCN1C(=O)/C(=C\N2CCN(c3ccccc3)CC2)SC1=S -10.5%
CC(=O)c1cc2c(cc1N)OCO2 -6.51%
O=C(Nc1ccc2nc(SCCOc3ccccc3Cl)sc2c1)c1ccco1 5.98%
CCC(C)NC(=O)C1c2ccccc2Oc2ccccc21 (configuration not stated) -1.94%
CSc1ccc(S(=O)(=O)NC2CCCCC2)cc1 -14.1%
CCN(CC)c1ccc(/C=N/Nc2nc(C)cc(C)n2)c(O)c1 4.14%
Cc1ccc(Cl)cc1NC(=O)CSc1nc2ccccc2nc1Cc1ccccc1 6.27%
O=C(NCc1cccnc1)C(=O)NCC(c1cccnc1)N1CCN(c2ccccc2)CC1 (configuration not stated) -1.85%
CCOC(=O)c1[nH]c2ccc(OC)cc2c1NC(=O)CCN1CCN(Cc2ccccc2)CC1 -7.67%
CNc1ccc(-c2nc(-c3ccccc3C)no2)cc1[N+](=O)[O-] 1.98%
O=c1c(NCc2cccs2)nccn1-c1ccccc1 -0.0042%
CCOC(=O)c1ccccc1NS(=O)(=O)c1ccc(OC)cc1 -8.17%
Cc1ccc(-c2csc(SCC(=O)Nc3cc(C)on3)n2)cc1 -1.99%
COc1ccc(CCNC(=O)c2nn(C)c3c2CSc2ccccc2-3)cc1OC -15.1%
Cc1ccc(CNC(=O)Cn2c(=O)ccc3cc(S(=O)(=O)N4CCCC4)ccc32)cc1 3.36%
COc1ccc(C(=O)NN2C(=O)C3C(c4ccccc4)C=CC(c4ccccc4)C3C2=O)cc1 (configuration not stated) -6.43%
Cc1cc(N/N=C/c2ccccc2F)c2ccccc2n1 0.109%
COCC(=O)N=Nc1c(O)[nH]c2ccccc12 2.47%
COc1cccc2c1cc1c(=O)n(CC(=O)N3CCN(c4cccc(Cl)c4)CC3)nc(C)n12 2.8%
O=S(=O)(Nc1ccc2nc(-c3cccc(Cl)c3)oc2c1)c1ccccc1 10%
OCC(CO)(CO)NCc1ccc(-c2ccccc2)cc1 -2.17%
Cc1cccc(-n2c(=O)c3c(c4cc(C)ccc4n3C)n(CC(=O)Nc3ccccc3Cl)c2=O)c1 7.44%
CCn1cc(C(=O)N2CCN(c3cc(C)ccc3C)CC2)c(=O)c2cc(S(=O)(=O)N(C)C3CCCCC3)ccc21 -17%
COc1ccccc1CNc1ccc(-c2nc(-c3ccccc3C)no2)cc1[N+](=O)[O-] 13.3%
CCCn1ccc2c(OCC(=O)NCc3ccc(F)cc3)cccc2c1=O -9.18%
O=C(N/N=C/c1ccc2c(c1)OCO2)C(=O)N1CCCC1 -6.29%
Cc1c(C=O)n(C)n(-c2ccccc2)c1=O 0.926%
CCc1c(C)sc(NC(=O)/C=C/c2ccc3c(c2)OCO3)c1C(=O)OC 8.02%
COc1cccc(Cn2c(CNS(=O)(=O)c3ccc(Cl)s3)nc3cccnc32)c1 -11.9%
COc1ccccc1OCCNC(=O)c1cc([N+](=O)[O-])cc([N+](=O)[O-])c1 1.4%
Cc1ccc(Nc2c(-c3ccc(C)s3)nc3ccccn23)cc1 -17.4%
O=C(CCS(=O)(=O)c1ccccc1)N(Cc1cccnc1)c1nc2c(F)cccc2s1 -5.97%
COc1ccc(NC(=O)CSc2nccn2Cc2ccc3c(c2)OCO3)cc1 -11.5%
Fc1ccc(/C=N/Nc2nc(-c3cccnc3)nc3ccccc23)cc1 -19.8%
CN1CCN(c2ccc(S(=O)(=O)Nc3ccccc3)cc2[N+](=O)[O-])CC1 -11.2%
O=C(Cn1cnc2c(oc3ccccc32)c1=O)Nc1ccc(OC(F)(F)F)cc1 5.46%
CCc1nnc(NC(=O)/C=C/c2ccc(C)o2)s1 -4.8%
COc1ccccc1NC(=O)Cn1cnc2ccc(S(=O)(=O)N3CCC(C)CC3)cc2c1=O 9.3%
CC1CCN(S(=O)(=O)c2ccc3c(c2)N(CC(=O)NCCc2ccccc2)C(=O)CO3)CC1 -3.46%
CCOc1ccc(CNC(=O)c2ccc3nc(CC)c(CC)nc3c2)cc1OC 0.219%
CCc1ccc(NC(=O)c2cc(S(=O)(=O)N3CCCC(C)C3)cn2C)cc1 (configuration not stated) 4.85%
O=C(CSC1=NCCS1)Nc1nc(-c2ccccc2)cs1 -21.2%
NS(=O)(=O)c1ccc2nc(NC(=O)COc3ccccc3)sc2c1 1.18%
O=C(NNc1ccccn1)c1ccc(Cl)nc1 -1.76%
Cc1ccc(CN2CCC(CNC(=O)c3cnn(-c4ccc(C)cc4)c3C3CCN(C(=O)OC(C)(C)C)CC3)CC2)cc1 -15.1%
Cn1cc(/C=C/c2nc3ccccc3c(=O)n2-c2cccc([N+](=O)[O-])c2)c2ccccc21 -5.45%
CC(=O)NCCC(=O)Nc1cc(S(=O)(=O)N2CCOCC2)ccc1N1CCOCC1 1.5%
CCOC(=O)c1sc(NC(=O)c2ccncc2)nc1C -5.11%
COc1ccccc1NC(=O)C1=C(C)NC2=C(C(=O)CCC2)C1c1ccc(C)o1 (configuration not stated) -2.96%
CCc1ccc(NC(=O)CCCc2nnc3n(CCCOC)c(=O)c4sccc4n23)cc1 -2.94%
CN1/C(=C\C(=O)c2oc3ccccc3c2N)C(C)(C)c2ccccc21 -9.9%
COc1cc(NC(=O)c2noc3c2CSc2ccccc2-3)cc(OC)c1OC -11.9%
O=C(CN1CCN(Cc2ccccc2)CC1)NC(c1ccccc1)c1ccccc1 -6.32%
CCOC(=O)c1cc(Sc2ccccc2N)cc(C(=O)OCC)n1 -0.497%
CCN1CCN(c2ccc([N+](=O)[O-])cc2C(=O)c2ccc(Cl)cc2)CC1 -12.9%
O=C(Nc1ccccc1F)C(c1ccccc1)N1Cc2ccccc2C1=O (configuration not stated) -3.81%
Cc1oc2ncn(CC(C)C)c(=O)c2c1C(=O)N1CCN(c2ccccc2F)CC1 1.01%
CCOc1ccc(NC(=O)Cn2c(=O)n(CCCC(=O)NCc3ccc4c(c3)OCO4)c(=O)c3ccccc32)cc1 4.7%
CN1c2ccc(Cl)cc2-c2nc(SCC(=O)Nc3cc(F)ccc3F)ncc2S1(=O)=O 4.12%
CCOc1ccc(NC(=O)C(=O)NCCc2csc3nc(-c4ccccc4F)nn23)cc1 -9.2%
CCC(=O)N1N=C(c2ccc(OC)cc2)CC1c1cn(-c2ccccc2)nc1-c1cccs1 (configuration not stated) -7.19%
CCc1ccc(NC(=O)CN2C(=O)CCSc3ccc(S(=O)(=O)N4CCCC4)cc32)cc1 8.06%
COc1ccccc1Cc1nc2ccccc2nc1SCC(=O)N1CCCc2ccccc21 -6.43%
Cc1ccc(C(=O)N/C(=C\c2ccco2)C(=O)N2CCSCC2)cc1C -2.66%
S=C(NCCc1ccccc1)N1CCCCC1 -8.68%
Cc1nonc1C(=O)N/N=C/c1ccc(O)cc1 -13.5%
Cc1cc(C)c(C#N)c(SCC(=O)Nc2ccccc2)n1 4.95%
Cc1ccc(Cl)cc1N(C)C(=O)C1CCCN(c2ncnc3onc(-c4ccc(F)cc4)c23)C1 (configuration not stated) -15.3%
COc1ccc(CNC(=O)C(C)n2nc(C)c3c(C)n(-c4ccccc4)nc3c2=O)c(OC)c1 (configuration not stated) 13.1%
Cc1ccc(NC(=O)C2CCN(S(=O)(=O)c3cc(-c4noc(C)n4)ccc3C)CC2)c(C)c1 12.4%
O=C(c1ccccc1)c1ccc(OCC(O)CN2CCCC2)cc1 (configuration not stated) -0.223%
CCC(CC)C(=O)N1CCc2cc(OC)c(OC)cc2C1COc1ccc(F)cc1 (configuration not stated) -2.69%
COc1ccc(Cn2c(C(=O)O)c(CNCc3cccc(OC)c3)c3ccc(C)cc32)cc1 4.58%
CCCOc1ccc(NC(=O)CC2C(=O)N(c3ccccc3)C(=O)N2Cc2ccco2)cc1 (configuration not stated) -1.41%
O=C(CN1C2=NCCN2c2ccccc21)c1cccs1 2.91%
COc1ccc(Cc2nc3ccc(C(=O)NCc4ccc(OC)cc4OC)cc3o2)cc1 -16.5%
Cc1nn(CC(=O)N/N=C/c2ccc(F)cc2)c(C)c1[N+](=O)[O-] -6.13%

Potency, active:
N#CCC(=O)N/N=C/c1ccc(SCC(=O)Nc2ccccc2)o1 25.1 µM
CCN1CCc2c(C#N)c(NCc3ccccc3)nc(NCCO)c2C1 22.4 µM
Cc1nc2ccccc2nc1N/N=C/c1ccc(O)cc1O 14.1 µM
COc1cc(/C=N\Nc2ccc([N+](=O)[O-])cn2)ccc1OCC(=O)O 12.6 µM
COC(=O)C1=C(C)N(C(C)c2ccccc2)C(=O)/C1=C\c1ccco1 (configuration not stated) 22.4 µM
O=C(NC(=S)Nc1cccc2c(O)cccc12)c1cccc(Br)c1 12.6 µM
COc1ccc(-c2cc(C3CCN(c4ncccc4[N+](=O)[O-])CC3)[nH]n2)cc1 8.91 µM
O=C(O)/C=C/C(=O)NNc1ccc([N+](=O)[O-])cc1 15.8 µM
CN(C)N=Nc1ccc2nc[nH]c2c1 4.47 µM
Fc1ccc(Nc2nnns2)cc1 28.2 µM
CNC(=S)N/N=C/c1ccc(N2CCOCC2)s1 17.8 µM
C=CC(C1=CC(=O)C=CC1=O)c1ccc(O)cc1 (configuration not stated) 28.2 µM
Clc1cccc(N=C2NN=C(c3ccc4c(c3)OCCO4)CS2)c1 15.8 µM
CCOc1ccc(N2CC(C(=O)NCCN3C(=O)S/C(=C\c4cccnc4)C3=O)CC2=O)cc1 (configuration not stated) 22.4 µM
CN(C)c1ccc(N/C=C/C(=O)C(F)(F)F)cc1 10 µM
Nc1c(C(=O)c2cccs2)sc2nsc(SCCN3CCCCC3)c12 4.47 µM
Cc1cccc(NC(=O)c2sc3nc4c(c(-c5ccco5)c3c2N)CCC4)c1 7.94 µM
Cc1cccc(COc2ccccc2/C=N/Nc2ccc([N+](=O)[O-])cc2)c1 3.16 µM
CC(C)(C)c1nnc(NC(=O)C2c3ccccc3Oc3ccccc32)s1 22.4 µM
CCOC(=O)c1cc2n(c1N)-c1ccccc1C2=O 14.1 µM
Cc1cccc(N=C2NC(=O)/C(=C/c3cn(C)c4ccccc34)S2)c1 11.2 µM
Cc1cc(C(=O)N/N=C/c2ccc(N3CCOCC3)cc2)c(C)o1 3.98 µM
COc1cc(SC#N)ccc1N=Cc1c(C)[nH]n(-c2ccc(C)cc2)c1=O 14.1 µM
CCc1ccc(NC(=O)c2sc3nc4c(cc3c2N)CN(CC)CC4)cc1 10 µM
COc1cc(/C=C(\C#N)c2nc3c(s2)CC(C)CC3)ccc1O (configuration not stated) 12.6 µM
